USP10 inh = blocks human USP10 ubiquitin-rhodamine cleavage | 47,000 compounds, 1.1% hits | AID 1645856 | purified USP10, Ub-rhodamine fluorescence, 60 min | inhibition, % at 20 µM
USP28 block = inhibitors of human USP28 deubiquitinase; purified USP28, Ub-rhodamine cleavage fluorescence, 30 min; inhibition, % at 25 µM; 47,000 compounds, 3% hits
USP30 block = human USP30 deubiquitinase inhibition; inhibition, % at 25 µM; 47,000 compounds, 5.3% hits; purified USP30, Ub-rhodamine cleavage fluorescence
USP8 block = human USP8 deubiquitinase inhibition; 47,000 compounds, 4.2% hits; inhibition, % at 20 µM; P40818; purified USP8, Ub-rhodamine cleavage fluorescence, 30 min
OTUD3 inh = blocks human OTUD3 ubiquitin-rhodamine cleavage. Q5T2D3. inhibition, % at 25 µM. purified OTUD3, Ub-rhodamine fluorescence, 2 h. AID 1645858. 47,000 compounds, 0.7% hits
USP17 inh = inhibitors of human USP17 deubiquitinase; A8MUK1; purified USP17, Ub-rhodamine cleavage fluorescence, 3 h; inhibition, % at 50 µM; 47,000 compounds, 6.5% hits
A number is an active result. Sampled rows, rich in hits. Any-hit rate of the full collection: about 13%. Rule as the data show it: active = inhibition above about 30%; inactive = the rest.

O=C(CS(=O)(=O)c1[nH]c(-c2ccc(F)cc2)nc1-c1ccccc1)Nc1ccc(F)cc1 was read as USP10 inh inactive, USP28 block inactive, USP30 block inactive, USP8 block inactive, OTUD3 inh inactive and USP17 inh inactive.
CC1=C(c2ccc(C)c(C)c2)S(=O)(=O)NC1=NCC(=O)NCCCc1ccccc1 was read as USP10 inh inactive, USP28 block inactive, USP30 block inactive, USP8 block inactive, OTUD3 inh inactive and USP17 inh 50.5.
For Cc1ccc(OCc2nc(C#N)c(N3CCCCC3)o2)cc1 the results were USP10 inh inactive, USP28 block 37, USP30 block inactive, USP8 block inactive, OTUD3 inh inactive and USP17 inh inactive.
`O=C(NCCc1nc(-c2ccc3c(c2)OCO3)n[nH]1)c1cccc(Br)c1` gave USP10 inh inactive, USP28 block inactive, USP30 block inactive, USP8 block inactive, OTUD3 inh inactive and USP17 inh 38.
Screening O=C(c1ccc2cc[nH]c2c1)N1CCC2(CC1)N=C(c1ccccc1)NO2 returned USP10 inh inactive, USP28 block inactive, USP30 block inactive, USP8 block inactive, OTUD3 inh inactive and USP17 inh 33.9.
Cc1ccn2cc(C(=O)N(Cc3cccc(F)c3)Cc3ccc4c(c3)OCO4)nc2c1 was read as USP10 inh inactive, USP28 block inactive, USP30 block inactive, USP8 block inactive, OTUD3 inh inactive and USP17 inh inactive.
`CCn1c(=O)c(CCC(=O)NCc2ccccc2F)nc2c(C)nn(-c3ccccc3)c21` gave USP10 inh inactive, USP28 block inactive, USP30 block inactive, USP8 block inactive, OTUD3 inh inactive and USP17 inh inactive.
For O=S(=O)(Nc1nc2ccccc2nc1NCc1ccc2c(c1)OCO2)c1ccc(F)cc1 the results were USP10 inh inactive, USP28 block inactive, USP30 block inactive, USP8 block inactive, OTUD3 inh inactive and USP17 inh inactive.
For O=C(CN1CCc2ccccc21)Nc1cc(C(=O)O)ccc1O the results were USP10 inh inactive, USP28 block inactive, USP30 block inactive, USP8 block 49, OTUD3 inh inactive and USP17 inh inactive.
Screening CCN1CCN(c2nc3ncn(CC(=O)Nc4ccccc4C)c(=O)c3s2)CC1 returned USP10 inh inactive, USP28 block inactive, USP30 block inactive, USP8 block inactive, OTUD3 inh inactive and USP17 inh inactive.
`N#C/C(=C/c1ccc(OCc2cccc(C(=O)O)c2)cc1)c1ccccc1` gave USP10 inh inactive, USP28 block inactive, USP30 block inactive, USP8 block inactive, OTUD3 inh inactive and USP17 inh inactive.
For CCOC(=O)c1cnc(Nc2ccc(F)c(Cl)c2)c2ccccc12 the results were USP10 inh inactive, USP28 block inactive, USP30 block inactive, USP8 block inactive, OTUD3 inh inactive and USP17 inh 44.2.
For COc1ccc(NC(=O)C(=O)NCc2cccnc2)c(OC)c1 the results were USP10 inh inactive, USP28 block inactive, USP30 block inactive, USP8 block inactive, OTUD3 inh inactive and USP17 inh inactive.
COc1ncccc1CN1CCn2c(Cn3cncn3)cnc2C1C (centres undefined) was read as USP10 inh inactive, USP28 block inactive, USP30 block inactive, USP8 block inactive, OTUD3 inh inactive and USP17 inh inactive.
Screening CC(=O)c1cccc(NC(=O)c2ccc(N3CCCCC3)nn2)c1 returned USP10 inh inactive, USP28 block inactive, USP30 block 57, USP8 block inactive, OTUD3 inh inactive and USP17 inh 49.
Screening C=C1C(C)C(C)(O)OC12OC(=O)C=C2OC (centres undefined) returned USP10 inh inactive, USP28 block inactive, USP30 block inactive, USP8 block inactive, OTUD3 inh inactive and USP17 inh inactive.
O=S(=O)(O)c1cc2cc3ccccc3cc2[nH]1 was read as USP10 inh inactive, USP28 block inactive, USP30 block inactive, USP8 block 87, OTUD3 inh inactive and USP17 inh 61.
Screening N#Cc1cccc(S(=O)(=O)N2CCc3nc4ccccc4n3CC2)c1 returned USP10 inh inactive, USP28 block inactive, USP30 block 51.3, USP8 block inactive, OTUD3 inh inactive and USP17 inh 30.2.
`O=C(NCc1ccco1)c1nn(C23CC4CC(CC(C4)C2)C3)cc1[N+](=O)[O-]` gave USP10 inh inactive, USP28 block inactive, USP30 block inactive, USP8 block inactive, OTUD3 inh inactive and USP17 inh inactive.

Screening data: PubChem, Buhrlage Lab, Dana-Farber Cancer Institute and Novartis Institutes for BioMedical Research (Cambridge, Mass)
